Pf Dd2 inh – P. falciparum Dd2 growth inhibitors, primary screen, SYBR Green fluorescence, single dose replicates. 72 h; hits give low values. activity change, % at 10 µM. 2.3% of 94,000 active. AID 1159554, 2015; in the data active = activity change below about -80%
C diff growth – C. difficile growth inhibitors, primary screen, HTS | Clostridium difficile clinical isolate growth, OD600, 24 h; hits give low values | 0.25% of 86,000 active | growth activity, negative = inhibition, % at 16 µg/mL (by protocol);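 active = mean growth activity at or below -80% and every replicate also at or below -80%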;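 also: 0% = DMSO wells and -100% = levofloxacin 16 µg/mL wells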
T cruzi growth – T. cruzi intracellular proliferation inhibitors, primary screen, cell-based, beta-gal Tulahuen parasites, NIH3T3 host, luminescence. T. cruzi beta-gal in NIH3T3, GalScreen luminescence, 90 h. inhibition, % at 8.34 µM. 5.9% of 77,000 active;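 active = mean inhibition above about 93%, with at least 55% of replicates each passing it, limit read from the data, passing the limit was not always enough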
Starred values were filed as active, the others as inactive; u = inconclusive; x = not tested or not shown; ! = not confirmed by another sample. In the library only some 6.7% were active in any assay of this set; here they are far more common.

SMILES	Pf Dd2 inh	C diff growth	T cruzi growth
C[C@@H]1CCCCO[C@@H](CN(C)S(=O)(=O)c2ccc(Cl)cc2)[C@H](C)CN([C@H](C)CO)C(=O)c2cc(NS(=O)(=O)c3ccc(Cl)cc3)ccc2O1	-62	1	62
CCC(=O)Nc1ccc2c(c1)C(=O)N(C)C[C@@H](OC)[C@H](C)CN(C(=O)Cc1ccccn1)[C@H](C)CO2	-37	x	-13
Cc1ccccc1-c1ccc(C2[C@@H]3CN(Cc4ccc5c(c4)OCO5)C[C@H]2N3)cc1 (stereo partly specified)	-7	-94*	x
COc1cccc(NC(=O)N[C@H]2CC[C@@H](CC(=O)N3CCCCC3)O[C@H]2CO)c1	-6	x	3
Cc1ccc(S(=O)(=O)Nc2ccc3c(c2)C(=O)N([C@H](C)CO)C[C@@H](C)[C@@H](CN(C)Cc2ccc(C(F)(F)F)cc2)OCCCC[C@H](C)O3)cc1	-80	2	x
COc1ccc(NC(=O)Nc2ccc3c(c2)C(=O)N([C@@H](C)CO)C[C@@H](C)[C@@H](CN(C)S(=O)(=O)c2ccc(OC)cc2)OCCCC[C@@H](C)O3)cc1	-73	-6	84
COc1ccc2c3c([nH]c2c1)[C@H](CO)N(Cc1ccc(Cl)cc1)CC31CCN(C(=O)CN(C)C)CC1	u	9	x
C#CCNC(=O)C1=C[C@@H](C(C)(C)C)C[C@@H](OCCCCO)O1	x	-6	x
C[C@@H]1CCCCO[C@H](CN(C)C(=O)Nc2ccc(C(F)(F)F)cc2)[C@@H](C)CN([C@@H](C)CO)C(=O)c2cc(NC(=O)c3ccncc3)ccc2O1	-63	3	72
C/C=C/c1ccc2c(c1)O[C@H](CN(C)Cc1cncnc1)[C@H](C)CN([C@H](C)CO)S2(=O)=O	20	3	x
C[C@H](CO)N1C[C@H](C)[C@@H](CN(C)Cc2cncnc2)Oc2ncc(C#CC3CCCCC3)cc2C1=O	23	-7	47
CN1CCCCN2[C@H](CO)[C@@H](c3ccc(/C=C/c4ccccc4)cc3)[C@H]2C1	-11	6	59
Cc1ccccc1S(=O)(=O)N1CC[C@H]2[C@H](CO)Nc3ccc(-c4ccc(F)cc4)cc3[C@H]21	14	47	25
C[C@H](CO)N1C[C@H](C)[C@@H](CN(C)C(=O)CCN(C)C)OCc2ccccc2-c2c(n(C)c3ccccc23)C1=O	-85*	5	71
CCCC(=O)Nc1ccc2c(c1)C(=O)N(C)C[C@H](OC)[C@H](C)CN(CC1CCCC1)[C@@H](C)CO2	-23	x	-56
O=C(C[C@@H]1CC[C@@H]2[C@H](COC[C@H](O)CN2C(=O)Nc2ccc(Cl)c(Cl)c2)O1)NC1CCC1	x	-101*!	-123
C/C=C/c1ccc2c(c1)O[C@H](CN(C)C(=O)Nc1cccc(F)c1)[C@@H](C)CN([C@@H](C)CO)S2(=O)=O	-18	4	42
Cc1ccc(S(=O)(=O)N[C@H]2CC[C@@H](CCNC(=O)CN3CCOCC3)O[C@H]2CO)cc1	8	1	7
C[C@@H]1CCCCO[C@H](CN(C)Cc2ccc(C(=O)O)cc2)[C@H](C)CN([C@@H](C)CO)C(=O)c2cc(NC(=O)NC3CCCCC3)ccc2O1	9	1	-2
Cc1noc(C)c1NC(=O)Nc1ccc2c(c1)C(=O)N([C@H](C)CO)C[C@@H](C)[C@@H](CN(C)C(=O)Nc1ccc(C(F)(F)F)cc1)OCCCC[C@@H](C)O2	-87*	7	50
CC(C)NC(=O)Nc1ccc2c(c1)C(=O)N([C@H](C)CO)C[C@H](C)[C@@H](CN(C)C(=O)Nc1ccc(C(F)(F)F)cc1)OCCCC[C@@H](C)O2	-12	-1	46
C[C@@H]1CCCCO[C@@H](CN(C)C(=O)Nc2cccc3ccccc23)[C@@H](C)CN([C@H](C)CO)C(=O)c2cc(NC(=O)Nc3ccc4c(c3)OCO4)ccc2O1	-87*	-1	-12
C[C@@H]1CCCCO[C@@H](CN(C)C(=O)Nc2cccc3ccccc23)[C@H](C)CN([C@H](C)CO)C(=O)c2cc(NC(=O)Nc3ccc4c(c3)OCO4)ccc2O1	-90*	9	86
C[C@@H]1CN([C@H](C)CO)C(=O)c2cc(NC(=O)NC3CCCCC3)ccc2O[C@@H](C)CCCCO[C@@H]1CN(C)S(=O)(=O)c1ccc(F)cc1	-84*	19	34
Cc1ccc(S(=O)(=O)N(C)C[C@@H]2OCCCC[C@H](C)Oc3ccc(NC(=O)NC4CCCCC4)cc3C(=O)N([C@H](C)CO)C[C@H]2C)cc1	-85*	-1	90
SMILES	Pf Dd2 inh	C diff growth	T cruzi growth
O=C(N[C@@H]1CC[C@H](CCn2cc(C3(O)CCCC3)nn2)O[C@@H]1CO)C1CCCC1	-8	-2	x
CO[C@@H]1CN(C)C(=O)c2cc(NS(=O)(=O)c3ccccc3)ccc2OC[C@H](C)N(Cc2cccnc2)C[C@@H]1C	-9	x	24
C[C@@H]1CN([C@@H](C)CO)C(=O)c2cc(NC(=O)c3ccccc3)ccc2O[C@@H](C)CCCCO[C@H]1CN(C)C(=O)Nc1cccc2ccccc12	-81*	0	79
CC(=O)N[C@@H]1CC[C@H](CCNC(=O)Nc2ccc(C(F)(F)F)cc2)O[C@H]1CO	0	-94*	11
COc1ccc2c3c(n(C)c2c1)[C@@H](CO)N(C(=O)C1CCCC1)CC31CCN(C(=O)Nc2cccc(F)c2)CC1	-91*	0	x
CC(C)NC(=O)N(C)C[C@@H]1Oc2cc(C#Cc3cccc(F)c3)ccc2S(=O)(=O)N([C@H](C)CO)C[C@@H]1C	-57	-15	61
C[C@@H]1CCCCO[C@@H](CN(C)S(=O)(=O)c2ccc(Cl)cc2)[C@H](C)CN([C@H](C)CO)C(=O)c2cc(NC(=O)Nc3ccc(F)cc3)ccc2O1	-81*	8	89
C[C@@H]1CN([C@@H](C)CO)C(=O)Cc2cc(NC(=O)Nc3ccccc3)ccc2O[C@@H]1CN(C)C(=O)Nc1cccc2ccccc12	-22	-9	23
C[C@H]1CN([C@@H](C)CO)S(=O)(=O)c2ccc(-c3cccnc3)cc2O[C@@H]1CN(C)C(=O)c1cccc(F)c1	-24	7	45
CCC(=O)N1CCC2(CC1)CN(Cc1cc(F)ccc1F)[C@H](CO)c1c2c2ccc(OC)cc2n1C	-60	60	x
C[C@@H]1CN([C@H](C)CO)C(=O)Cc2cc(NC(=O)Nc3ccc(F)cc3)ccc2O[C@H]1CN(C)Cc1ccc(C(=O)Nc2ccccc2N)cc1	-39	9	x
C[C@@H]1CCCCO[C@@H](CN(C)S(=O)(=O)c2ccccc2)[C@@H](C)CN([C@@H](C)CO)C(=O)c2cc(NC(=O)Nc3ccc(F)cc3)ccc2O1	-81*	8	87
CO[C@H]1CN(C)C(=O)c2cc(NC(=O)c3ccc(Oc4ccccc4)cc3)ccc2OC[C@@H](C)NC[C@@H]1C	-90*	-6	-35
COc1ccc2c3c(n(C)c2c1)[C@@H](CO)NCC31CCN(Cc2ccccc2Cl)CC1	-88*	9	x
Cc1noc(C)c1S(=O)(=O)Nc1ccc2c(c1)C(=O)N([C@H](C)CO)C[C@H](C)[C@H](CN(C)Cc1ccc(C(=O)Nc3ccccc3N)cc1)O2	-74	8	x
COc1ccc(NC(=O)Nc2ccc3c(c2)C(=O)N([C@H](C)CO)C[C@@H](C)[C@@H](CN(C)CC2CCCCC2)OCCCC[C@H](C)O3)cc1	-75	-8	91
C[C@@H]1CCCCO[C@H](CN(C)C(=O)Nc2cccc3ccccc23)[C@@H](C)CN([C@@H](C)CO)C(=O)c2cc(N(C)C)ccc2O1	-83*	0	56

Bioassay records (PubChem)
